Hit rate of the full screen: of about 53,000 sequences, about 3,700 (7%) were called active. Many of the other results were omitted from the sample, so actives are more common in it than they were. Unmarked numbers belong to inactive results.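 The calls were made as follows: active = gene knockdowns whose robust z-score for IL-1 alpha signal is at least 2 or at most -2, so actives lie on both sides; inactive = the rest.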
Assay: Components of the Cytosolic LPS Sensing Pathway: Gene Identification via Genome-wide siRNA Screen;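 also: robust z of the log signal after scaling to non-targeting control siRNA wells of the plate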
Conditions: RAW264.7 macrophages, IL-1a HTRF, actives lie on both sides, screened at 100 nM (by protocol), cells primed 5 h with Pam3CSK4 first
Outline: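 Read-out: IL-1a HTRF on supernatant, divided by plate negative-control median ×100, log-transformed and converted to robust z-score. Cells were RAW264.7 given 100 nM siRNA, Pam3CSK4-primed 5 hours, then LipidA-transfected 24 hour.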

Sequence | z-score
GCCUUUAACAGCUCUUAAUTT against Gm4894 | 0.999
GGGCAAACCUUCUAAACUATT against Ttpa | 0.505
GGACAAAAUUGAACACAAGTT against Pogz | 2.86 (active)
GGUUAUUGGCACUUUUAGATT against Ect2 | 0.0504
GGAACUGGGAGACCUAUAATT against Angptl2 | -2.01 (active)
GGUAUACAUGCUUCUCUCUTT against Olfr610 | -0.569
AGGACUAGGGAUCCUAAUUTT against Ubl5 | -0.74
GCCGUUUAUUCAUUGCACUTT against Cdc123 | 1.21
GGAGAAAGCAGAAAUUGAATT against Mfap1a | -1.31
GGCCUUGCUUUCAUAAAGUTT against Mrpl49 | 0.348
GCUGGAAAAGUGCUGUGGGTT against Sult1c1 | -0.494
GGAAAACCAGAAAGAAUUUTT against Crnkl1 | -0.334
GCAAAUCAUGACUAUUGUATT against Atat1 | 0.00079
GGUCAUUCUCCAAGAACUATT against Ugp2 | -0.844
GGAGCAACAGCCAAAUACCTT against Hmgb4 | 2.39 (active)
GGCUUUGCUGAAUGUCUCATT against Nrn1l | 0.443
CCAGGAAUCUAGAUAAUAGTT against BC031181 | -1.05
CCGAAUCUCUCACGUGCCATT against Rtn4r | -0.474
GGAUAGAGUUAAUGAAAAGTT against Poc5 | 0.827
GGCUUAGUAUGUUGUAUUCTT against Fam241b | 0.189
GCCUAUUUGACGUGCAGAGTT against Crocc | -0.0336
GCAUACUUAGGAUACACGCTT against A830005F24Rik | -0.647

Sequence | z-score
GGGAUGCUAACAGGUGUCATT against Tkfc | -0.12
GCCUUUCUCGCUACUUAGUTT against Cltc | 2.83 (active)
GGACAAGAUGUUGAGUAUUTT against Plrg1 | -2.23 (active)
GGGAUUGGCUACGACUUCATT against Cbs | 2.06 (active)
GGCUGGCUUUGAACUCAAUTT against Zfp36 | -1.28
GGAGGAGAAGAAGAAGGCCTT against Unc119b | 0.28
GGCAUCUCCUCGAAUUUAUTT against Theg | -0.737
GGAGCUACGAAGAGGAUCUTT against Wdr45b | -2.69 (active)
CCUAUUGUGAGCUUAAUGCTT against Nrxn2 | -0.74
GGAAGCUUCAGGAGUAUAUTT against Sdc2 | -0.326
GCUGUUACCUUGACGAAUATT against Tsc2 | 1.32
GGUUUGUGUCUAAGGAAUUTT against Klhdc7a | -0.203
GGCUUCAGCUAUUGGGCAATT against Vsig1 | 2.19 (active)
GAGUUGUACUCUUCACUAUTT against Olfr497 | -2.6 (active)
GGAAAGUGACUGCAUGUUCTT against Pgp | -1.3
GCACAUAAAAUGCUCACUGTT against Rgr | -0.084
GCAACGAGGUACUGUUUUATT against Rab7b | 0.626
GGCUCUCAUUGAUGCAUGUTT against Cpeb4 | -0.264
CGUGGUCUUCACGAUUGGATT against Pde4c | 3.71 (active)
GGAGCAAAGCUAAAUGUUGTT against Far1 | -0.476
GGCAGCGAAAGUUUUCAAGTT against Pcdhga12 | 0.721
GCUAAACAGACAACUCAACTT against Rufy2 | 1.04

Sequence | z-score
GCUGUUCUGCAAAACUGGATT against Rbpms | -1.36
GGUCAUGAAUUACUAUUCCTT against Cyth2 | 1.02
CCCGGAGAGUCAUUUGUGUTT against Cpsf4 | 0.435
GGCCAUGGUUUCAAAAACATT against Rspo2 | -1.33
GGAAAGUUCCAAGUUACCATT against Arl13b | 1.18
CAUGAUAGCGAUAGCAAUCTT against Olfr507 | 0.0127
CCUAGAGAGACAUAUUGUUTT against Vstm4 | -0.206
GCCCGACCUGUUGAGAAGATT against Znhit3 | 1.43
GGAGUAAACCUACUGCUCATT against Esam | 2.14 (active)
CGCAAGAUACCAACACUUATT against Flad1 | -0.487
CCACUUCCGAUGAGCCAGATT against Mrps10 | -3.31 (active)
GGCAGAAGAGUGGUACUUUTT against Fyn | -1.63
GGAACAAAGACAUGUAUCATT against Zgpat | -0.931
GCCACUGAUGUAAGGCUCATT against Lurap1l | 0.871
CGUGAUGAGUGAAAAUGAUTT against Cd34 | -2.12 (active)
CCAUCAUGACGGUUCCCUATT against Mrgpra5 | -1.43
GGAAACCUUUACCAUAAACTT against Epdr1 | -2.35 (active)
GGUGUUUGGGAAAGGUCUGTT against Trpm1 | -1.33
GGACUAGCAAGGCAAGUGATT against Dnase2b | 1.32
GGAAAUGUUUAUCACGGUUTT against Scube2 | 2.05 (active)
GGAAGACGGCAACUAUCCATT against Cyp2c50 | 1.23
GGAGAAGCUGUUUGUUCUGTT against Ftcd | 0.507

Sequence | z-score
CCUGACAGUACCAAAAAAUTT against Pax4 | -0.599
GCUUGCUUCGCCUACAUUGTT against Slc46a3 | -0.501
GCCAGUCAUUCAGUAAAGUTT against Mysm1 | -1.15
GCUGUAAUGCUAAUGACAUTT against Gpr22 | 1.23
GGGUUUAGCUCACUGAGUATT against Tm4sf5 | -1.53
GGGCUAUCUAUCAUAGUUUTT against Scp2 | 1.17
GGUUUUAUGCAUUAGCUCCTT against Lipf | 0.502
GCCCAAUCUACACAGACCATT against Slc7a13 | -0.939
CCAACUUUCUCUUAGGAAATT against Igfl3 | -0.487
AGCAGAAAAAGGAAGGCCATT against Xlr3c | 0.733
CCAGGCCAAAUCUCACAAUTT against A730008H23Rik | -2.2 (active)
CCUUAUCUAUAACUCUGCUTT against Tirap | -0.772
GCGUGUUGAAUUGAGGAAGTT against Galnt11 | 4.15 (active)
GGACAUGAUCGACGACUACTT against Zfyve28 | 0.109
GCAAUCUGUUUAGAGAGAGTT against Slc10a5 | -1.16
GGCCCAACGACAUUUAUGUTT against Pop7 | -1.38
GCAUUCCAUGGUACAGGGUTT against Adamts4 | -0.646
GCUCCUAUUACUGAAUUUATT against Olfr749 | -0.445
GGCAACUUAAGUUUUACAGTT against Tmem170 | -0.898
GCAGUACAUAGGACAAUACTT against Ccdc97 | 0.0835
CGUUGUCAUUCACAAGUGATT against Tmprss11e | 3.02 (active)
GCACACAUCAAGAAACUUGTT against Mxi1 | 0.963

Sequence | z-score
UGGCUGAUAUGAAGGUCUGTT against Krtap31-2 | 0.154
GGAUCAGUACCCGUAUUUGTT against Plin2 | -2.38 (active)
GCUAUGUGGGUUGUGCUAUTT against Olfr1361 | 0.734
GGAAAAAUUAGACCGUGAGTT against Pcdhb4 | -0.299
GGUGAGGUUCAAACAUUCUTT against Sdf2 | 0.0627
GGCUGGACAGGAUUAUCCATT against Tmem185b | -0.904
GGACCAGUUAAAGUCACCATT against Atp4b | -1.81
GGAUACGAGACAAUGAGAATT against Kctd2 | -0.404
GGAGGGUCGGCUUAUAAUUTT against Adam6b | 2.16 (active)
GGAAAGAAGGACAUGUUGCTT against Fbxo2 | -1.22
GGAGUUGGAGAAUGACACGTT against Ift88 | 1.14
CCAAUUCGUGUUAAGGAACTT against Riox2 | 0.212
GCAGGACAACCAGCUGGUATT against Tmem107 | 3.43 (active)
GGCAAUAAUAAAUAGCACCTT against Homer1 | 0.8
GGAUCUAUCUCUAGUCCCGTT against Zfp358 | -1.74
AGUAUUCUUUGCUUUCCUUTT against Olfr822 | 0.731
GGAAGAGCUGGACUUCUUCTT against Hoxb2 | 1.71
GCAGAAAAACCUGUGAAAATT against Pcnp | 1.57
GGAACUUCGUCAGUACAUUTT against Setdb1 | 5.77 (active)
